Measured values as given in the supplement of paper PMC11060735.
In all, about 1,800 compounds were measured (“GFP- (p16Ink4a-) cell count relative to negative-control wells”: median about 0.99, lowest 2% from about 0.5 on). The sample holds the lowest values, similar compounds and a random draw of the others, so the mix is not that of the screen.

Tested on: mouse p16Ink4a+/- lung fibroblasts (INKBRITE, bleomycin-injured)
Assay: GFP- (p16Ink4a-) cell count relative to negative-control wells (fold of vehicle); higher = more p16Ink4a- cells surviving
Settings: 1 µM; 3 days

Row | SMILES | GFP-
1 | CC1=C(C(=O)OC2CCCCC2)C(c2ccc([N+](=O)[O-])cc2)C2=C(O)CC(C)(C)CC2=N1 (configuration not stated) | 0.82
2 | CC(C)C[C@H](NC(=O)[C@H](Cc1ccccc1)NC(=O)c1cnccn1)B(O)O [Bortezomib] | 0.294
3 | COc1cc([C@@H]2c3cc4c(cc3[C@@H](O[C@@H]3O[C@@H]5CO[C@@H](C)O[C@H]5[C@H](O)[C@H]3O)[C@H]3COC(=O)[C@H]23)OCO4)cc(OC)c1O [Etoposide] | 0.985
4 | CC(=O)O[C@H]1C(=O)[C@@]2(C)C([C@H](OC(=O)c3ccccc3)[C@]3(O)C[C@H](OC(=O)[C@H](O)[C@@H](NC(=O)c4ccccc4)c4ccccc4)C(C)=C1C3(C)C)[C@]1(OC(C)=O)CO[C@@H]1C[C@@H]2O (some centres not stated) [Taxol, Paclitaxel] | 0.505
5 | C=CCc1ccc(O)c(-c2cc(CC=C)ccc2O)c1 [Magnolol] | 0.993
6 | C=CCn1c(=O)c2cnc(Nc3ccc(N4CCN(C)CC4)cc3)nc2n1-c1cccc(C(C)(C)O)n1 | 0.409
7 | CC(C)C[C@@H](C=O)NC(=O)[C@H](CC(C)C)NC(=O)[C@H](CC(C)C)NC(=O)OCc1ccccc1 | 0.302
8 | CCOC(=O)[C@H](CCc1ccccc1)N[C@H]1CCc2ccccc2N(CC(=O)O)C1=O [Benazepril] | 1.01
9 | COc1cc2nc(N3CCN(C(=O)C4CCCO4)CC3)nc(N)c2cc1OC (configuration not stated) [Terazosin] | 0.942
10 | C=CC(=O)Nc1ccc2ncnc(Nc3cccc(Br)c3)c2c1 | 0.994
11 | Cc1ccc(-n2nc(C)c(N=Nc3cccc(-c4cccc(C(=O)O)c4)c3O)c2O)cc1C [Eltrombopag] | 0.82
12 | Cc1[nH]c(/C=C2\C(=O)Nc3ccc(S(=O)(=O)N(C)c4cccc(Cl)c4)cc32)c(C)c1C(=O)N1CCN(C)CC1 | 0.704
13 | COc1cc2nccc(Oc3ccc(NC(=O)Nc4cc(C)on4)c(Cl)c3)c2cc1OC [Tivozanib] | 1.01
14 | C#Cc1cccc(Nc2ncnc3cc(OCCOC)c(OCCO)cc23)c1 | 0.823
15 | C[C@@H](CN1CC(=O)NC(=O)C1)N1CC(=O)NC(=O)C1 [Dexrazoxane] | 0.899
16 | Cc1[nH]c(/C=C2\C(=O)Nc3ccccc32)c(C)c1CCC(=O)O [Orantinib] | 1.09
17 | COCCO/C(O)=C1\C(C)=NC(C)=C(C(=O)OC(C)C)C1c1cccc([N+](=O)[O-])c1 (configuration not stated) [Nimodipine] | 1.06
